Source: PubChem
Most compounds without a hit are left out; they make up all but 15% or so of the library.
Gal4-VP16 FLuc = VP16 counterscreen qHTS for inhibitors of ROR gamma transcriptional activity | Drosophila S2 Gal4-VP16 UAS-luciferase, luminescence, 20 h | actives 3.5% (n = 310,000) | Potency, µM (top dose mostly 53.6 µM), usual class: inhibitors;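 further: Gal4-VP16 expression switched on by copper sulfate through the metallothionein promoter; nearly all actives have a fitted effect of over 50% in size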
RORg inh = qHTS for inhibitors of ROR gamma transcriptional activity | Drosophila S2 Gal4-RORgamma UAS-luciferase reporter, 20 h | Potency, µM (top dose mostly 53.6 µM), actives largely listed as inhibitors | actives 5.4% (n = 310,000); further: nearly all actives have a fitted effect of over 60% in size
Target sequence (P51450 whole entry, looked up, the tested form may be a part): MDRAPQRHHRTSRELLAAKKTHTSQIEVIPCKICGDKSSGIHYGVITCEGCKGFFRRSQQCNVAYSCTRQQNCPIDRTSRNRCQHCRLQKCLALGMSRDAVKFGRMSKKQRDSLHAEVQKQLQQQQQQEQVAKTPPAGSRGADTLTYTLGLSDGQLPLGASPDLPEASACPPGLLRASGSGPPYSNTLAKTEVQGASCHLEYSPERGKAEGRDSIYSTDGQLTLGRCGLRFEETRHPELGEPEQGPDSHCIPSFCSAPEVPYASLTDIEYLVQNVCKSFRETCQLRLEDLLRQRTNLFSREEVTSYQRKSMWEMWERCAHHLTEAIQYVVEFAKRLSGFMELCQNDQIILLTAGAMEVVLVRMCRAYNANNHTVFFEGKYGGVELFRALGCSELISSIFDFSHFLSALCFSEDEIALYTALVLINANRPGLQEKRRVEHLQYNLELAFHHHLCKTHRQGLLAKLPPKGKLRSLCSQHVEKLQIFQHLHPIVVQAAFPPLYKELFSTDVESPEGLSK
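Luciferase reporter read in Schneider cells carrying Gal4-RORγ (mouse) and UAS-Photinus luciferase; cells given compound 1 h before 700 uM copper sulfate induction, then incubated 20 h at ambient temperature.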
DT40 TDP1 CPT = qHTS for Inhibitors of human tyrosyl-DNA phosphodiesterase 1 (TDP1): qHTS in cells in presence of CPT; actives 12% (n = 420,000); chicken DT40 Tdp1-/-;hTDP1 cells + 20 nM CPT, ATP luminescence, 48 h; Potency, µM (highest dose often 46.2 µM), actives largely listed as inhibitors; further: nearly all actives have a fitted effect of over 55% in size
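Chicken DT40 Tdp1-/- cells stably complemented with human TDP1 were seeded at 400 cells/well in medium containing 20 nM camptothecin, exposed to pin-transferred compounds, and grown at 37 °C for at least 48 hr. Viability was read as ATP luminescence.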
TDP1 cell noCPT = qHTS for Inhibitors of human tyrosyl-DNA phosphodiesterase 1 (TDP1): qHTS in cells in absence of CPT | Potency, µM (titrated, usually from 46.2 µM), most hits filed as inhibitors | DT40 Tdp1-/- hTDP1 cells, no CPT, ATP luminescence, 48 h | actives 15% (n = 420,000); further: nearly all actives have a fitted effect of over 55% in size
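Stably hTDP1-transfected Tdp1-null chicken DT40 cells were treated with library compounds minus camptothecin and grown for at least 48 hr at 37 °C, after which cellular ATP was quantified by luminescence.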
ALOX12 inh = Primary qHTS assay for inhibitors of human arachidonate 12S-lipoxygenase (ALOX12): Round 2; purified 12hLO, xylenol orange hydroperoxide absorbance; Polyunsaturated fatty acid lipoxygenase ALOX12 (Homo sapiens), P18054; Potency, µM (doses to about 108 µM), usual class: inhibitors; actives 1.1% (n = 580,000)
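Purified human 12hLO at 150 nM in 25 mM Hepes, 0.01% Triton X-100, pH 7.0, preincubated 15 min at room temperature with compound. Reaction started with 40 uM arachidonic acid, 30 min at room temperature. Hydroperoxide measured by Fe-xylenol orange, 573/405 nm absorbance ratio.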
ELG1 repair inh = qHTS screen for small molecules that inhibit ELG1-dependent DNA repair in human embryonic kidney (HEK293T) cells expressing luciferase-tagged ELG1; HEK293T ELG1-luciferase reporter, luminescence, 16 h; DNA damage induced by 5-fluorouridine; Potency, µM (doses to about 46.1 µM), actives largely listed as inhibitors; actives 2.3% (n = 330,000); AID 504467, 2011; further: nearly all actives have a fitted effect of over 55% in size
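DMSO vehicle served as the neutral condition. Each well held 2,000 cells given 5-fluorouridine plus compound; after 16 hr at 37 °C/5% CO2, ONE-Glo was added and luciferase measured 30 min later.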
A number is an active result; i = inactive; ? = inconclusive; nt = no result given; [ ] = another dose, or the depositor's remark. The call rests on the fitted dose curve; in most records, active means well fitted curve in the direction sought with a large enough effect; inconclusive means small, poorly fitted or top-dose-only effect, or another doubt; inactive means no such curve, though single readings can be large; an effect the other way counts as inactive or inconclusive.

SMILES	Gal4-VP16 FLuc	RORg inh	DT40 TDP1 CPT	TDP1 cell noCPT	ALOX12 inh	ELG1 repair inh
CCOc1ccc(CCN2C(=O)C(=O)N([C@@H](Cc3ccccc3)CN3CCC[C@H]3CN3C(=O)C(=O)NC[C@@H]3CC(C)C)C[C@@H]2Cc2ccc(O)cc2)cc1	nt	nt	i	?	i	nt
CC(C)C(=O)N1CCC2(CC1)OC(=O)N(CCOc1ccccc1)C2(C)c1cccnc1 (stereo not given)	nt	nt	nt	nt	i	nt
COc1cc(Cn2c3ccc(NC(=O)NCCc4ccccc4)cc3c(=O)n2C)ccc1F	nt	nt	?	?	i	nt
O=C(NCCc1ccccc1)c1ccc(Cn2c(SCc3cccc(F)c3)nc3cccnc32)cc1	nt	nt	7.3µM	15µM	i	nt
O=C1C2C3C=CC(C3=C3CCCCC3)C2C(=O)N1c1ccccc1 (stereo not given)	i	12.6µM	?	13µM	i	i
CC(=O)Nc1ccc(NC(=O)C2Cc3c(-c4cccc(C(C)=O)c4)ccnc3O2)cc1 (stereo not given)	nt	nt	i	i	i	nt
O=C(c1ccccn1)N1CCC2(CC1)NC(=O)N(Cc1ccccc1Cl)C2=O	nt	nt	nt	nt	i	nt
Cc1nc(C)c(-c2ccc(SCC(=O)Nc3ccccc3)nn2)s1	i	i	23µM	26µM	i	?
Cn1sc(NC(=O)c2cccc(Cl)c2)nc1=O	i	i	?	?	i	?
NC(=O)C(c1ccccc1)(c1ccccc1)c1ccccc1	nt	nt	nt	nt	i	nt
COc1ccccc1C(=O)Nc1ccc(S(=O)(=O)N2CCN(C)CC2)cc1	nt	nt	i	i	?	nt
O=C1S/C(=C\c2ccc(N3CCOCC3)o2)C(=O)N1Cc1c(F)cccc1Cl	?	?	7.3µM	?	32µM	i
N#CC(Cc1cccnc1)C(=O)Nc1ccccc1Cl (stereo not given)	nt	nt	nt	nt	i	nt
COC(=O)Cn1c(C)c(/C=C/c2cc[n+](C)cc2)c2ccccc21	i	i	?	16µM	45µM	i
COc1cc2nc(CN3CCN(S(=O)(=O)c4c(F)cccc4F)CC3)[nH]c(=O)c2cc1OC	nt	nt	i	i	?	5.8µM
O=C(COc1ccc(Br)cc1)OCCCC(=O)c1ccccc1	nt	nt	nt	nt	i	nt
COC(=O)c1c(-c2cccs2)csc1NC(=O)c1ccc(Cl)cc1	nt	nt	16µM	i	i	nt
Cc1nc2ccc(C(=O)N/N=C/c3ccccc3O)cc2[nH]1	i	i	?	?	i	?
COc1ccc(-c2noc(N3CCN(c4cccc(C)c4C)CC3)n2)cc1OC	nt	nt	18µM	7.3µM	i	nt
CCC(CC)C(=O)Nc1cccc(-c2nc3ccccc3o2)c1	i	i	?	16µM	i	i
Brc1ccc(/C=N/Nc2nncc(-c3ccccc3)n2)o1	i	3.55µM	nt	nt	i	i
CC1CCCC(C)N1C(=O)c1cc(-c2ccc3c(c2)OCO3)on1 (stereo not given)	i	i	?	25.9µM	i	?
O=C(COC(=O)C12CC3CC(CC(Br)(C3)C1)C2)Nc1cccnc1Cl	i	i	?	i	i	i
CC1Sc2ccc(S(=O)(=O)N3CCC(C(=O)N4CCCC4)CC3)cc2NC1=O (stereo not given)	nt	nt	nt	nt	i	nt
CCN(CC)CCNC(=O)c1cc2c(=O)n(CC)c3ccccc3c2s1	i	i	?	18µM	i	?
SMILES	Gal4-VP16 FLuc	RORg inh	DT40 TDP1 CPT	TDP1 cell noCPT	ALOX12 inh	ELG1 repair inh
C#CCSc1nccc(-c2nn(-c3ccc(C)cc3)ccc2=O)n1	i	i	?	26µM	?	9.2µM
Cc1ccc(S(=O)(=O)N2[C@@H](c3ccc(Br)cc3)C(C(=O)O)=CC[C@H]2c2ccc(C(C)C)cc2)cc1	nt	nt	?	?	35µM	i
Cc1ccc(C(=O)Nc2nnc(SCC(=O)N3CCCc4ccccc43)s2)cc1	1.3µM	0.5µM	i	?	i	?
CCOc1ccc(S(=O)(=O)N2CCC(C(=O)N3CCN(c4ccccc4F)CC3)CC2)cc1C	i	i	23µM	29µM	i	?
COc1cccc(/C=N/Nc2snc(SC)c2C#N)c1O	?	?	2.91µM	2.59µM	i	?
COc1ccc(CCNC(=O)c2c(C)noc2-c2cccs2)cc1	nt	nt	nt	nt	i	nt
Cc1cc(C)c(NC(=O)CC2(C(=O)O)CCCCC2)c(C)c1	nt	nt	nt	nt	i	nt
COc1ccc(-c2cc3n(n2)CC(C)(C(=O)NCc2ccccc2)N(Cc2ccco2)C3=O)cc1 (stereo not given)	nt	nt	nt	nt	i	nt
CC1CN(C(=O)c2cccc(S(=O)(=O)N3CCN(c4ccccc4)CC3)c2)CC(C)O1 (stereo not given)	nt	nt	15µM	?	i	i
N#Cc1c(NC(=O)CN2CCNC(=O)C2)sc2c1CCCCC2	nt	nt	nt	nt	i	nt
CCc1ccc(CN(Cc2cn[nH]c2-c2ccc(OC)cc2)C(=O)Nc2ccc(Br)cc2)cc1	nt	nt	23µM	18µM	i	nt
CCS(=O)(=O)n1nc(-c2ccccc2)nc1NCc1ccco1	i	i	i	i	i	?
Cc1ccc(N(CC(=O)NCc2ccccc2C)S(=O)(=O)N(C)C)cc1	nt	nt	nt	nt	i	nt
O=C(CCSc1nc(-c2ccco2)cc(C(F)(F)F)n1)NCCc1ccccc1	?	i	?	?	i	?
Cc1cc(C(=O)O)ccc1-c1ccc(/C=N/O)o1	nt	nt	nt	nt	i	nt
COc1ccc(C2C(C(=O)OCC3CCCO3)=C(C)NC3=C2C(=O)CC(c2ccco2)C3)cc1O (stereo not given)	i	?	?	?	8.9µM	i
Clc1ccc(CN2CCSCC2)c(Cl)c1	i	i	i	i	?	i
Cc1ccc2c(C(=O)N3CCCCCC3)cc(NC(=O)C3CCC3)cc2n1	nt	nt	nt	nt	i	nt
CN(CCOc1ccc(F)cc1)C(=O)c1ccc2ccccc2n1	nt	nt	nt	nt	i	nt
Cc1ccc(O)c(C(=O)CC(=O)c2ccc(C(C)(C)C)cc2)c1	5µM	5.6µM	7.3µM	4.6µM	i	i
Cc1ccc(-c2cnc(N)n2C)cc1C	?	20µM	?	?	i	?
CCOc1ccc(CNc2nc3ccccc3n2CCN2CCOCC2)cc1	i	i	?	20.6µM	i	i
CCS(=O)(=O)NCc1ccnc(N2CCN(c3ccc(F)cc3)CC2)c1	nt	nt	nt	nt	i	nt
